Screening results deposited in PubChem BioAssay by Sanford-Burnham Center for Chemical Genomics.
tim10-1 inh: inhibits growth of tim10-1 mutant yeast; inhibition, % at 20 µM; S. cerevisiae tim10-1 ts strain growth, BacTiter-Glo, 24 h; AID 463190; actives 2.2% (n = 330,000);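 active = inhibition of at least 40%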;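 note: mutant grown at 25 °C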
MPTP block: permeability transition pore inhibition | actives 1.4% (n = 360,000) | AID 602449 | inhibition, % at 10 µM | isolated mouse mitochondria, Ca2+ swelling absorbance, 30 min;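 active = inhibition of 50% or more, scaled per plate between neutral and stimulator controls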
Mdm2-MdmX inh: inhibitors of human Mdm2/MdmX interaction | O15151+Q00987 | SaOS-2 split-luciferase Mdm2/MdmX complementation, luminescence | inhibition, % at 8 µM | actives 3% (n = 330,000) | AID 485346;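 active = inhibition of at least 50% at 8 µM in the primary screen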
Target sequence (O15151 whole entry, looked up): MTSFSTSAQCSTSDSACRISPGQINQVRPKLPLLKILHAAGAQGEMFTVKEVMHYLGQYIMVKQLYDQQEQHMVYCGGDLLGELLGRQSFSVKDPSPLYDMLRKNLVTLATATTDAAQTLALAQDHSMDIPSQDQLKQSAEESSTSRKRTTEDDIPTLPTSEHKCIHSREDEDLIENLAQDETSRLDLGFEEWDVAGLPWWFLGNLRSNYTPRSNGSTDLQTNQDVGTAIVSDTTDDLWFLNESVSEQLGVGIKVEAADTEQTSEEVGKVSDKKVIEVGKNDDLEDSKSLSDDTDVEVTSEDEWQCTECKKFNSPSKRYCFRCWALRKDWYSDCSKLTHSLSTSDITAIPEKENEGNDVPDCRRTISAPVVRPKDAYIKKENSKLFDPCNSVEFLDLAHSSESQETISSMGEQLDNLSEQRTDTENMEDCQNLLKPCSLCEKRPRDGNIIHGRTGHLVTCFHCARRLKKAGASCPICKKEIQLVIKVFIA
Target sequence (Q00987 whole entry, looked up): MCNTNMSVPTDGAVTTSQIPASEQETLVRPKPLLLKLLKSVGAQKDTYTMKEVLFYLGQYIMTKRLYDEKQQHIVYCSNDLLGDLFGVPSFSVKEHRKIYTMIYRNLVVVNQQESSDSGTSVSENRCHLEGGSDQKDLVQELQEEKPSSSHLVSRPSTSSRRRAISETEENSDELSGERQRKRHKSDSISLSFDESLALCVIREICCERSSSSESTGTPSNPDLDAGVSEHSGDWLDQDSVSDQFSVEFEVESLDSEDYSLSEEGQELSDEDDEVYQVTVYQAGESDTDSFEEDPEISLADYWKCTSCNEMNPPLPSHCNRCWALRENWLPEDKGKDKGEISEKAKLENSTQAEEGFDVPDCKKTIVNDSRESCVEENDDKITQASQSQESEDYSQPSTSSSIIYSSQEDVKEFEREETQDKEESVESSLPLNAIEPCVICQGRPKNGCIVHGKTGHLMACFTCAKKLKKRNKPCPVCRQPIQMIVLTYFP
TIM10 inh: TIM10 yeast growth inhibition. S. cerevisiae TIM10 strain growth, BacTiter-Glo luminescence, 24 h. inhibition, % at 10 µM. actives 1.4% (n = 330,000). AID 463195;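 active = inhibition of 40% or more at the single tested concentration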;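 note: wild-type TIM10 isogenic control strain grown at permissive 25 °C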
tim23-1 inh: tim23-1 yeast growth inhibition; S. cerevisiae tim23-1 growth, BacTiter-Glo luminescence, 24 h; inhibition, % at 20 µM; actives 1.3% (n = 330,000);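 active = growth inhibition of the mutant yeast at or above 50%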;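 note: temperature-sensitive mutant grown at 25 °C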
tim10-1 confirm: confirmation of tim10-1 mutant yeast growth inhibitors; shares compounds with tim10-1 inh; S. cerevisiae tim10-1 ts strain growth, BacTiter-Glo, 24 h; inhibition, % at 20 µM; actives 56% (n = 7,400); AID 463213;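 active = inhibition of yeast growth at or above a set limit in either of two repeat tests at 20 µM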;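 note: tim10-1 mutant grown at permissive 25 °C to find synthetic lethal compounds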
Numbers stand for hits. A selection: hits, their analogues and other compounds. The true share with any hit is near 6.3%.

What do the screens show for `CCCCCc1c(C)c(C#N)c2nc3ccccc3n2c1-n1ccnc1C`?
tim10-1 inh: inactive; MPTP block: inactive; Mdm2-MdmX inh: inactive; TIM10 inh: inactive; tim23-1 inh: inactive

What do the screens show for `N#Cc1c(-c2cccs2)cc(-c2cccnc2)nc1N`?
tim10-1 inh: 42.7; MPTP block: inactive; Mdm2-MdmX inh: inactive; TIM10 inh: inactive; tim23-1 inh: inactive; tim10-1 confirm: inactive

What do the screens show for `CCCCN(C)S(=O)(=O)c1ccc(C(=O)N(CCN(C)C)c2nc3ccc(C)cc3s2)cc1`?
tim10-1 inh: inactive; MPTP block: inactive; Mdm2-MdmX inh: inactive; TIM10 inh: inactive; tim23-1 inh: inactive

How did CC1(C)CC(=O)C2=C(C1)N(c1cccnc1)C(N)=C(C#N)C2c1cccs1 (stereo unspecified) do in these assays?
tim10-1 inh: 40.3; MPTP block: inactive; Mdm2-MdmX inh: inactive; TIM10 inh: inactive; tim23-1 inh: inactive; tim10-1 confirm: 33.5

Results for N/C(=N\OC(=O)C1CCCCC1)c1cccc([N+](=O)[O-])c1 ?
tim10-1 inh: 47; MPTP block: inactive; Mdm2-MdmX inh: inactive; TIM10 inh: inactive; tim23-1 inh: inactive; tim10-1 confirm: 49

What do the screens show for `COc1ccc(N2C(=O)C(Cl)=C(N3CCCC(C)C3)C2=O)cc1` (stereo unspecified)?
tim10-1 inh: 42; MPTP block: inactive; Mdm2-MdmX inh: inactive; TIM10 inh: inactive; tim23-1 inh: inactive; tim10-1 confirm: inactive

How did COc1cc(C(=O)N2CCC2(C)C(=O)O)cc(OC)c1OC (stereo unspecified) do in these assays?
MPTP block: inactive

Results for CCOC(=O)c1sc(Nc2cccc(C)c2C)nc1C ?
tim10-1 inh: 43.4; Mdm2-MdmX inh: inactive; TIM10 inh: inactive; tim23-1 inh: inactive; tim10-1 confirm: 32.3

What do the screens show for `Cc1sc2ncnc(Sc3ccccc3C(=O)Nc3ccccc3Cl)c2c1C`?
tim10-1 inh: 43.2; MPTP block: inactive; Mdm2-MdmX inh: inactive; TIM10 inh: inactive; tim23-1 inh: inactive; tim10-1 confirm: inactive

Results for CCOc1ccc(OCC)c(S(=O)(=O)N2CCCCC2C)c1 (stereo unspecified) ?
tim10-1 inh: 43; MPTP block: inactive; Mdm2-MdmX inh: inactive; TIM10 inh: inactive; tim23-1 inh: inactive; tim10-1 confirm: inactive

How did O=C(CCS(=O)(=O)Cc1ccccc1)N1CCc2ccccc2C1 do in these assays?
tim10-1 inh: 47.1; MPTP block: inactive; Mdm2-MdmX inh: inactive; TIM10 inh: inactive; tim23-1 inh: inactive; tim10-1 confirm: 40.0

Results for COc1cc(/C=N/O)cc(Br)c1OCc1ccc(Cl)cc1 ?
tim10-1 inh: 43.5; MPTP block: inactive; Mdm2-MdmX inh: inactive; TIM10 inh: inactive; tim23-1 inh: inactive; tim10-1 confirm: inactive

Results for CCOC(=O)c1ccc2[nH]c3c(c2c1)CCCC3 ?
tim10-1 inh: 42.3; MPTP block: inactive; Mdm2-MdmX inh: inactive; TIM10 inh: inactive; tim23-1 inh: inactive; tim10-1 confirm: 34.2

What do the screens show for `COc1cc(OC)cc(C(=O)Nc2cccc3cccnc23)c1`?
tim10-1 inh: inactive; MPTP block: inactive; Mdm2-MdmX inh: inactive; TIM10 inh: inactive; tim23-1 inh: inactive

What do the screens show for `CC(=O)c1c(C)[nH]c(C(=O)Nc2ccccc2N2CCOCC2)c1C`?
tim10-1 inh: inactive; MPTP block: inactive; Mdm2-MdmX inh: inactive; TIM10 inh: inactive; tim23-1 inh: inactive

Results for CC(C)OC(=O)Nc1ccc(-c2ccc(NC(=O)OC(C)C)cc2Cl)c(Cl)c1 ?
tim10-1 inh: inactive; MPTP block: inactive; Mdm2-MdmX inh: inactive; TIM10 inh: inactive; tim23-1 inh: inactive

What do the screens show for `CC1(C(=O)NS(=O)(=O)C2CC2)CCN(C(=O)CSc2ccccc2)C1` (stereo unspecified)?
MPTP block: inactive

What do the screens show for `C=C(C)COc1ccc(-c2[nH]ncc2Oc2ccccc2OC)c(O)c1`?
tim10-1 inh: 55.4; MPTP block: inactive; Mdm2-MdmX inh: inactive; TIM10 inh: inactive; tim23-1 inh: inactive; tim10-1 confirm: 39.4

How did COc1ccc2c(c1)OC/C(=C/c1cccs1)C2=O do in these assays?
tim10-1 inh: inactive; MPTP block: inactive; Mdm2-MdmX inh: inactive; TIM10 inh: inactive; tim23-1 inh: inactive

Results for O=C(OC1CCCCC1=O)c1cc(S(=O)(=O)N2CCOCC2)ccc1F (stereo unspecified) ?
tim10-1 inh: inactive; MPTP block: inactive; Mdm2-MdmX inh: inactive; TIM10 inh: inactive; tim23-1 inh: inactive

How did C1CC(=NN=C2CCSCC2)CCS1 do in these assays?
MPTP block: inactive

How did Cc1ccccc1-n1c(SC(C)C(=O)NCC2CCCO2)nnc1-c1ccncc1 (stereo unspecified) do in these assays?
MPTP block: inactive

Results for C=C(C)C(=O)NNc1ccccc1 ?
tim10-1 inh: 41.0; MPTP block: inactive; Mdm2-MdmX inh: inactive; TIM10 inh: inactive; tim23-1 inh: inactive; tim10-1 confirm: 37.1

How did OC(c1ccccc1)(c1nc(-c2cccc3cccnc23)cs1)C(F)(F)F (stereo unspecified) do in these assays?
MPTP block: inactive

Results for O=C(c1cnn2c1NC(c1ccc(Br)cc1)CC2C(F)(F)F)N1CCN2CCCC2C1 (stereo unspecified) ?
tim10-1 inh: inactive; MPTP block: inactive; Mdm2-MdmX inh: inactive; TIM10 inh: inactive; tim23-1 inh: inactive

How did O=C1CC2CCCC(C1)S2=O (stereo unspecified) do in these assays?
MPTP block: inactive

Results for CCCCn1c(=N)c(S(=O)(=O)c2ccc(Br)cc2)cc2c(=O)n3cccc(C)c3nc21 ?
tim10-1 inh: 44; MPTP block: inactive; Mdm2-MdmX inh: inactive; TIM10 inh: inactive; tim23-1 inh: inactive; tim10-1 confirm: inactive

What do the screens show for `O=c1[nH]c(=O)n(-c2ccccc2)c2c1C(C(F)(F)F)(C(F)(F)F)N=C(CCC1CCCCC1)N2`?
tim10-1 inh: inactive; MPTP block: inactive; Mdm2-MdmX inh: inactive; TIM10 inh: inactive; tim23-1 inh: inactive

What do the screens show for `O=S1(=O)CC(N2CCN(CC3CC3)CC2)CN1C1CCCCC1` (stereo unspecified)?
MPTP block: inactive

What do the screens show for `CC(C)(C)c1ccc(COn2c(=O)c(-c3ccco3)[n+]([O-])c3ccccc32)cc1`?
tim10-1 inh: 50; MPTP block: inactive; Mdm2-MdmX inh: inactive; TIM10 inh: inactive; tim23-1 inh: inactive; tim10-1 confirm: inactive

Results for CCNC(=O)CSc1nc(-c2ccc(F)cc2)cs1 ?
tim10-1 inh: inactive; MPTP block: inactive; Mdm2-MdmX inh: inactive; TIM10 inh: inactive; tim23-1 inh: inactive

What do the screens show for `COCC(=O)N(C)C[C@H]1Oc2cc(C#Cc3cccnc3)ccc2S(=O)(=O)N([C@H](C)CO)C[C@H]1C`?
MPTP block: inactive

Results for COc1ccc([C@H]2CC(=O)C[C@@H](CCn3cc(-c4ccncc4)nn3)O2)cc1 ?
MPTP block: inactive

What do the screens show for `Cc1cc(C)n2nc(CNS(=O)(=O)c3ccc(C(C)(C)C)cc3)nc2n1`?
MPTP block: inactive

What do the screens show for `CCOC(=O)c1cc(-c2cccs2)nc2c1c(C)nn2-c1ccccn1`?
tim10-1 inh: 51.9; MPTP block: inactive; Mdm2-MdmX inh: inactive; TIM10 inh: inactive; tim23-1 inh: inactive; tim10-1 confirm: 39.7
